Assay outcomes: PubChem, National Center for Advancing Translational Sciences (NCATS)
Sampled rows, rich in hits. Any-hit rate of the full collection: about 0.18%.
mIDH1 inhibitor: qHTS for Inhibitors of mutant isocitrate dehydrogenase 1 (IDH1): qHTS. Potency, µM (highest dose often 76.6 µM), for the others: at the top dose activity change, negative = inhibition, most hits filed as inhibitors. IDH1-R132H enzyme, NADPH consumption, diaphorase/resazurin fluorescence. Isocitrate dehydrogenase [NADP] cytoplasmic (Homo sapiens), O75874. hit rate 0.093% among 390,000. AID 602179, 2012; also: potency is read from the fitted curve at half-maximal effect; % is scaled to controls: 0 for no effect and ±100 for the full control effect; nearly all actives have a fitted effect of over 65% in size
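IDH1-R132H (0.5 ug/mL dispensed) in pH 7.5 Tris buffer was preincubated 30 min with compound, then given a substrate mix of 0.016 mM NADPH and 2 mM alpha-KG for 80 min at room temperature; remaining NADPH was read by diaphorase/resazurin fluorescence.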
Apoferritin bind: qHTS Assay for Identification of Novel General Anesthetics; apoferritin/1-aminoanthracene competitive binding, fluorescence; Potency, µM (series often up to 77.5 µM), for inactives: top-dose activity change, negative = displacement, actives largely listed as inhibitors; hit rate 0.074% among 350,000; also: potency is read from the fitted curve at half-maximal effect; % is scaled to controls: 0 for no effect and ±100 for the full control effect; nearly all actives have a fitted effect of over 20% in size
Target sequence (P02791 2-175 limits assumed): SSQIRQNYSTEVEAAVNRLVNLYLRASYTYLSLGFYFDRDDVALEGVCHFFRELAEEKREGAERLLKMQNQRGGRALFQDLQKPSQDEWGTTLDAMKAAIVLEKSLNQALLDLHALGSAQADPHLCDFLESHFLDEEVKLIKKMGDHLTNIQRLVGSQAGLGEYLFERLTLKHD
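Steps: apoferritin (10 uM) was premixed with half-saturated 1-AMA in PBS, compounds were pin-transferred, plates stood 10 min at room temperature, fluorescence was read at 380/535 nm, and curves were fitted with a Hill equation.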
ERG Ets-DNA blk: qHTS for Small Molecule Inhibitors of the ERG Ets/DNA interaction; Transcriptional regulator ERG (Homo sapiens), P11308; fluorescence polarization, His-ERG Ets domain / labelled DNA; Potency, µM (highest dose often 76.9 µM), for the others: top-dose FP activity, negative = inhibition, most hits filed as inhibitors; hit rate 0.028% among 370,000; AID 624246, 2012; active = well fitted inhibition curve with a large enough effect in the polarisation, with a control signal flat; inconclusive = small, poorly fitted or top-dose-only effect, or effect the other way, or a change in a side signal; inactive = no such curve, though single readings can be large or run the other way; the % refers to the polarisation;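 also: polarization taken with two DNA probes labelled with fluorescein and Texas red; potency is read from the fitted curve at half-maximal effect; % of control where 0% means no effect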
Target sequence (P11308 whole entry, looked up, the tested form may be a part): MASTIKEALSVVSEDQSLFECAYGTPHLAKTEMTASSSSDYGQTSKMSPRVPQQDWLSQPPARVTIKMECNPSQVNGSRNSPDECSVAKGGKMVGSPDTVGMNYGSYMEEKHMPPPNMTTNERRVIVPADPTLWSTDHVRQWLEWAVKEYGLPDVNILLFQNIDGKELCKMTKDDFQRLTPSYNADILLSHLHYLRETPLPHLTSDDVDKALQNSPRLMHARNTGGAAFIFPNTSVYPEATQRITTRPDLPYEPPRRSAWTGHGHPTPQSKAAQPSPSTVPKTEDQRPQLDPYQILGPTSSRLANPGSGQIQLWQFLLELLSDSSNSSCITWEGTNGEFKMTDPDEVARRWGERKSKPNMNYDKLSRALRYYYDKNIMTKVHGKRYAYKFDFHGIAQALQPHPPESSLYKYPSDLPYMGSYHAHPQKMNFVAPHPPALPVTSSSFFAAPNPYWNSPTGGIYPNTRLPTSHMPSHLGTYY
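His-tagged ERG Ets domain (1 uM in the protein solution; 300mM KCl, 50mM Tris-HCl, 1mM EDTA, 1mM DTT, pH 7.5) received compound, then a probe mix of 5 nM fluorescein-DNA and 100nM Texas-615-DNA. Fluorescence polarization was read for both dyes.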
TSG101-PTAP inh: qHTS Assay for Iinhibitors of HIV-1 Budding by Blocking the Interaction of PTAP/TSG101; Fluorescence polarization, FITC-PTAP peptide / Tsg101 binding; Potency, µM (highest dose often 115 µM), inactives show top-dose activity change, negative = inhibition, actives largely listed as inhibitors; 340,000 tested, under 10 active; AID 493005, 2010; Tumor susceptibility gene 101 protein (Homo sapiens), Q99816; active = well fitted inhibition curve with a large enough effect in the main read-out, with a control signal flat, not every such curve was filed as active; inconclusive = small, poorly fitted or top-dose-only effect, or effect the other way, or a change in a side signal; inactive = no such curve, though single readings can be large or run the other way; also: potency is read from the fitted curve at half-maximal effect; % of control where 0% means no effect
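FP read-out: FITC-PTAP peptide, 50 nM final, binding Tsg101 binding domain, 10 uM final; 20 min, r.t.; 10 mM HEPES pH 7.5, 0.15 M NaCl, 0.01% Tween 20, 3 mM EDTA, 0.1 mM TCEP.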
Resorufin autofl: qHTS for Inhibitors of mutant isocitrate dehydrogenase 1 (IDH1): Cherrypicks Autofluorescence Interference; shares compounds with mIDH1 inhibitor; Resorufin detection reagent fluorescence interference, cell-free; inhibition of signal, % at 51.2 µM; 750 tested, under 10 active;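 also: 0% = wells with normal resorufin and full inhibition = wells lacking resorufin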
IDH1 WT: qHTS for Inhibitors of mutant isocitrate dehydrogenase 1 (IDH1): Cherrypicks in WT IDH1; shares compounds with mIDH1 inhibitor; WT IDH1 enzyme, NADPH diaphorase/resazurin fluorescence; Potency, µM (highest dose often 115 µM), for the others: at the top dose activity change, negative = inhibition, actives largely listed as inhibitors; hit rate 9% among 750; AID 623995, 2012;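 also: potency is read from the fitted curve at half-maximal effect; 0% = full WT IDH1 enzyme control and full inhibition = no enzyme wells; nearly all actives have a fitted effect of over 55% in size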
IDH1 R132H conf: qHTS for Inhibitors of mutant isocitrate dehydrogenase 1 (IDH1): Confirmation of Cherrypicks | shares compounds with mIDH1 inhibitor | IDH1 R132H enzyme, NADPH diaphorase/resazurin fluorescence | Potency, µM (titrated, usually from 76.6 µM), for inactives: top-dose activity change, negative = inhibition, hits mostly inhibitors | hit rate 83% among 750; also: potency is read from the fitted curve at half-maximal effect; nearly all actives have a fitted effect of over 50% in size
Active calls of the source: *; u = inconclusive; x = not tested or not shown; [ ] = another dose, or the depositor's remark. Unless noted, calls follow the shape of the dose curve; as a rule, active = well fitted curve in the direction sought with a large enough effect; inconclusive = small, poorly fitted or top-dose-only effect, or another doubt; inactive = no such curve, though single readings can be large; an effect the other way counts as inactive or inconclusive.

SMILES | mIDH1 inhibitor | Apoferritin bind | ERG Ets-DNA blk | TSG101-PTAP inh | Resorufin autofl | IDH1 WT | IDH1 R132H conf
O=C(CS(=O)(=O)c1c[nH]c2ccccc12)Nc1ccc(F)cc1 | 9% | -2% | -1% | -1% | x | x | x
COc1ccc(C2=Nn3c(nnc3-c3ccccc3OC)SC2)cc1OCC1CC1 | x | x | x | -6% | -2 | -1% | 45µM*
CCn1c(=O)c2cc(C(=O)N(C)c3cc(C)ccc3C)sc2c2ccccc21 | u | 43% | -3% | x | -1 | -5% | 20µM*
Oc1cc2c(cc1O)[C@H]1c3ccc(O)c(O)c3OC[C@@]1(O)C2 | 2% | x | -15% | 1% | x | x | x
N=c1c(S(=O)(=O)c2ccccc2)cc2c(=O)n3ccccc3nc2n1CC1CCCO1 (centres undefined) | u | 29% | 10% | -5% | -2 | 8% | 35µM*
CCCn1cc(S(=O)(=O)c2cc(C)ccc2C)c(=O)c2cc(F)c(N3CCCCCC3)cc21 | u | 6% | -4% | x | -5 | -9% | 16µM*
COc1ccc2[nH]c(=O)c(C(c3nnnn3CC3CCCO3)N3CCc4ccccc4C3)cc2c1 (centres undefined) | 5% | -6% | -11% | -5% | x | x | x
COCC(=O)Nc1sc2c(c1C(=O)OC)CCCC2 | 5% | -13% | 3% | -5% | x | x | x
O=C(O)c1cc(-c2ccc(-c3c(-c4ccc5c(c4)OCO5)noc3-c3ccsc3)cc2)nc2ccccc12 | 45µM* | -14% | -1% | -5% | 4 | u | 20µM*
Cc1ccc2c(c1)c1c3n2CCN(C(=O)CCl)C3CCC1 (centres undefined) | 46µM* | 3% | 3% | -3% | -1 | u | 16µM*
COc1ccc(C)cc1-n1c(-c2ccc(Cl)cc2)cc2c1CC(C)(C)CC2=O | u | 1% | 1% | x | -1 | 0% | 14µM*
Cc1ccccc1NS(=O)(=O)c1ccc2c(c1)NC(=O)CO2 | 6% | -7% | -3% | -2% | x | x | x
COC(=O)c1ccccc1-c1c2ccc(=N)cc-2oc2cc(N)ccc12 | u | x | -160% | -106% | x | x | x
Cc1ccc(-c2n[nH]c3c2C(c2ccccc2)N(c2ccc(C(=O)O)cc2)C3=O)cc1 (centres undefined) | 52µM* | -4% | 9% | -2% | -2 | -23% | 28µM*
C[C@H]1C[C@@H]2[C@H]3CCC4=CC(=O)C=C[C@@]4(C)[C@@]3(Cl)[C@@H](O)C[C@]2(C)[C@]1(OC(=O)c1ccco1)C(=O)CCl | x | 0%[29.3 µM] | x | x | x | x | x
O=C1c2[nH]nc(-c3ccc(Br)cc3)c2C(c2cccc(O)c2)N1c1ccc(Cl)cc1 (centres undefined) | 40µM* | -4% | 0% | x | -6 | 1% | 20µM*
CC(/C=C1\SC(=S)N(c2ccc(C(=O)O)cc2)C1=O)=C\c1ccccc1 | 23µM* | -6% | 35% | -4% | -4 | 45µM* | 50µM*
O=C1S/C(=C\c2ccc(O)c([N+](=O)[O-])c2)C(=O)N1Cc1cccc([N+](=O)[O-])c1 | 18% | -14% | -1% | -4% | x | x | x
C[C@H](CO)N1C[C@H](C)[C@@H](CN(C)Cc2ccc(Cl)c(Cl)c2)Oc2c(NC(=O)C3CC3)cccc2C1=O | u | x | -3% | -3% | -4 | -9% | 25µM*
O=C(COc1ccccc1)NC1CCCCC1 | -3% | 0% | 12% | -4% | x | x | x
CC(C)CSC1=NSC2=NC(=O)/C(=C\c3coc4ccccc4c3=O)C(=N)N12 | -19% | u | 58% | u | x | x | x
CNC(=S)NNC(=O)c1sc2cc(C(F)(F)F)cnc2c1-c1ccccn1 | 11% | -11% | -15% | 0% | x | x | x
Cc1cccc(CNC(=O)c2sc3ncnc(N(C)C4CCCCC4)c3c2C)c1 | -7% | -11% | -8% | x | x | x | x
Cc1occc1-c1nnc(SCC(=O)c2cc3ccccc3oc2=O)o1 | 3% | -5% | 5% | -4% | x | x | x
Brc1ccc(-c2csc(NNC3=NCCCCC3)n2)cc1 | 26µM* | -19% | -12% | 0% | 2 | 38% | u
SMILES | mIDH1 inhibitor | Apoferritin bind | ERG Ets-DNA blk | TSG101-PTAP inh | Resorufin autofl | IDH1 WT | IDH1 R132H conf
Cn1ncc2c(Nc3cccc(Cl)c3)nc(Nc3cccc(Cl)c3)nc21 | u | -14% | 2% | -5% | -19 | u | 5.6µM*
NS(=O)(=O)c1ccc(NC(=S)Nc2ccc(S(=O)(=O)N3CCCC3)cc2)cc1 | 4% | -8% | -10% | 0% | x | x | x
Cc1cccc(N(C(=O)c2sc(C)nc2C)C(C(=O)NCc2ccco2)c2ccccc2)c1 (centres undefined) | 2% | -3% | x | -7% | x | x | x
O=C(NC1CCS(=O)(=O)C1)/C(=C/c1ccc(Cl)cc1)NC(=O)c1ccccc1 (centres undefined) | 0% | -2% | -10% | -2% | x | x | x
COc1ccc(NC2=C(c3ccccc3)C(=O)c3ccccc32)cc1Cl | u | -22% | 9% | x | -6 | -1% | 7.1µM*
Cc1ccc(N2C(S)=C(C#N)C(=O)NC2c2cccs2)cc1 (centres undefined) | 52µM* | -10% | -11% | -3% | 4 | 20% | u
O=C(COC(=O)/C=C/c1cccc(F)c1)Nc1ncccn1 | 9% | -18% | 10% | -2% | x | x | x
O=C(c1ccco1)N1CCN(c2c(-c3ccccc3)c3cc(Cl)ccc3[nH]c2=O)CC1 | u | -4% | x | -6% | -7 | -2% | 22µM*
Cc1nc2nc(C)c(CCC(=O)NCCc3ccccc3)c(C)n2n1 | -11% | -2% | 11% | x | x | x | x
